This note sets out measurements from PubChem BioAssay (Tox21).

Values joined by “and” are separate entries in the source; they are usually repeats but may differ in a detail not shown here. Equal entries are not always repeated. Records with an inconclusive call do not appear. Entries that show only a call come without a potency. Active and inactive are the calls of the source. Calls come from the whole dose curve; as a rule, active = well fitted activation curve with a large enough effect in the repeat runs; inconclusive = weak or mixed curves; inactive = flat fitted curve, though single readings scatter.
Potency is the fitted concentration of half-maximal effect.

The nature of the assay: A CellTox Green Cytotoxicity Assay to monitor cytotoxicity in HepG2 cells - 32 hour (AID 1224883). Note: nearly all actives have a fitted effect of over 50% in size. The settings on record: CellTox Green fluorescence; series mostly up to 76.8 µM. From the text:
National Center for Advancing Translational Sciences [NCATS]
NIH Chemical Genomics Center [NCGC]
U.S. Environmental Protection Agency [EPA]
National Institutes of Environmental Health Sciences [NIEHS]
National Toxicology Program [NTP]
Cell-based models are critical for drug discovery. Determining the natural cytotoxic effects resulting from test compounds is an essential research activity. A CellTox Green Cytotoxicity Assay to monitor cytotoxicity in real time of continues cell culture during 40 hours of the compound treatment was used to screen Tox21 10K library compounds in HepG2 cells. CellTox Green Cytotoxicity Assay is a nonlytic, homogeneous, biofluorescent method to measure cytotoxicity in cell culture after experimental manipulation. The assay system uses a proprietary asymmetric cyanine dye that is excluded from viable cells but preferentially stains the dead cell's DNA. […] Viable cells produce no appreciable increases in fluorescence. Therefore, the fluorescence signal produced by the binding interaction with dead cell DNA is proportional to cytotoxicity.
The mixture of HepG2 cell suspension and reagents were dispensed at 600cells/6 ul/well in 1536-well tissue culture treated black solid bottom plates using a Multidrop dispenser. After the assay plates were incubated at a 37 C/5% CO2 incubator for 5 hours, 23 nL of compounds dissolved in DMSO, positive and negative controls was transferred to the assay plate by a pintool work station. The plates were incubated at 37 C for 40 hours. The fluorescence intensity were measured at 0h, 8h, 16h, 24h, 32h and 40h time points using ViewLux plate reader during compound treatment.
Turning to `CC(C)(COCC1CO1)COCC1CO1` (stereo not given), the Potency entry was “inactive”.
The value for `CC(=[OH+])/C=C(/C)[O-].CC(=[OH+])/C=C(\C)[O-].CC(=[OH+])/C=C(\C)[O-].[Al]` was “inactive”; that for `CC(C)CC(C)(c1ccc(O)cc1)c1ccc(O)cc1` was 43.8 µM (active); that for `O=C(CCCN1CCC2(CC1)C(=O)NCN2c1ccccc1)c1ccc(F)cc1` was “inactive”.
The value for `CC(C)(c1ccc(O)c(-c2ccccc2)c1)c1ccc(O)c(-c2ccccc2)c1` was 49 µM (active); that for `CC[C@H]1C[C@@H]2C[C@H]3c4[nH]c5ccc(OC)cc5c4CCN(C2)[C@@H]13` was 54 µM (active).
The value for `Oc1cccc(-c2ccccc2)c1` was “inactive”; that for `O=[N+]([O-])c1ccc2ccc3cccc4ccc1c2c34` was “inactive”; that for `COc1cccc2c1C(=O)c1c(O)c3c(c(O)c1C2=O)C[C@@](O)(C(=O)CO)CC3OC1CC(N2CCOC(OC)C2)C(O)C(C)O1` (stereo not given in full) was 0.0425 µM (active).
Take `C[C@@H](Oc1ccc(Cl)cc1Cl)C(=O)O`: the Potency entry is “inactive”.
On to `Oc1ccccc1Br`, for which the Potency entry is “inactive”.
Take `COC[C@H](C)N(C(=O)CCl)c1c(C)csc1C`: the Potency entry is “inactive”.
`CC(=[OH+])/C=C(/C)[O-].CC(=[OH+])/C=C(\C)[O-].CC(=[OH+])/C=C(\C)[O-].[Fe]`: the Potency result is “inactive”.
For `COc1ccc(OC)c(C=O)c1`, the Potency entry is “inactive”.
In the case of `O=[N+]([O-])c1cc(C(F)(F)F)c(Cl)c([N+](=O)[O-])c1Cl` it was 21.9 µM (active).
In the case of `CCC[CH2][Sn]([CH2]CCC)([CH2]CCC)[O]C(=O)c1ccccc1` it was 0.692 µM (active).
Turning to `O=[N+]([O-])c1cc([N+](=O)[O-])c2ccccc2c1`, the Potency entry is “inactive”.
For the molecule `Oc1ccc(C(c2ccc(O)cc2)(C(F)(F)F)C(F)(F)F)cc1`, the Potency is 54.7 µM (active) and 54.9 µM (active).
In the case of `COc1ccc(/C(=C/C(=O)N2CCOCC2)c2ccc(Cl)cc2)cc1OC` it was “inactive”.
Turning to `Clc1ccc(CSC(Cn2ccnc2)c2ccc(Cl)cc2Cl)cc1` (stereo not given), the Potency result is “inactive”.
With `CCOc1cc(C(C)(C)C)ccc1C1COC(c2c(F)cccc2F)=N1` (stereo not given), the Potency entry is “inactive”.
As to `COc1ccc(N)cc1N`, the Potency result was “inactive”.
For the molecule `CCCOCC(=Nc1ccc(Cl)cc1C(F)(F)F)n1ccnc1`, the Potency was 43.6 µM (active).
The value for `CC(C)CCCCCCCOP(=O)(Oc1ccccc1)Oc1ccccc1` was “inactive”; that for `Cc1cccc(OP(=O)(Oc2cccc(C)c2)Oc2cccc(C)c2)c1` was “inactive”.
As for `c1ccc2c(c1)[nH]c1cnccc12`, the Potency entry was “inactive”.
The value for `CCCCN(CCCC)C(=S)[S-].CCCCN(CCCC)C(=S)[S-].[Zn+2]` was 21.9 µM (active); that for `CC(C)C(=O)Cl` was “inactive”; that for `C=CC(=O)OCCCCOC(=O)C=C` was 43.6 µM (active).
In the case of `Oc1ccc(C2(c3ccc(O)cc3)c3ccccc3-c3ccccc32)cc1` it was 61.6 µM (active); in that of `C[As+](C)(C)CC(=O)[O-]`, “inactive”; in that of `Clc1ccc(Oc2ccccc2)cc1`, “inactive”.
Turning to `CCOC(=O)c1ccccc1S(=O)(=O)NC(=O)Nc1nc(Cl)cc(OC)n1`, the Potency entry was “inactive”.
In the case of `CC(C)OS(C)(=O)=O` it was “inactive”; in that of `CC(Cc1ccc(C(C)(C)C)cc1)CN1C[C@@H](C)O[C@@H](C)C1` (stereo not given in full), 49 µM (active); in that of `CCCCCCCCCC[N+](C)(C)CCCCCCCCCC`, 9.77 µM (active).
The value for `CN(C)C(=S)S` was 17.7 µM (active) and 5.45 µM (active) and 11 µM (active); that for `COP(=O)(OC)SCn1c(=O)oc2cc(Cl)cnc21` was “inactive”.
In the case of `ClC1=C(Cl)[C@]2(Cl)[C@H]3[C@H]([C@H]4C=C[C@H]3C4)[C@@]1(Cl)C2(Cl)Cl` it was “inactive”.
With `N#CC(Cl)Cl`, the Potency entry is “inactive”.
